Growth inhibition data for 40 compounds are collected here from PubChem BioAssay (NCI).

Molecules are shown by their SMILES. The panel holds about 79,000 compounds, 15% with a hit somewhere; the sample as a whole holds those more often. Unmarked numbers belong to inactive results. The source made the active and inactive calls. Cut-off read from the data, not from the text of the source: active = growth inhibition above about 70%; inactive = the rest.

Assay [1] can be described thus: NCI Yeast Anticancer Drug Screen. Data for the rad50 strain (AID 155).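 Note: 0% = growth of vehicle-only cultures of the same strain.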 Particulars: S. cerevisiae rad50 strain growth inhibition, active compounds read high; at 50.0 µM unless noted. In outline:
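Readout: growth inhibition relative to vehicle-treated cultures. Compound exposure was carried out in a genetically defined yeast strain deficient in DNA damage repair.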

Assay [2] is described as follows: NCI Yeast Anticancer Drug Screen. Data for the mec2-1 strain (AID 157). Particulars: S. cerevisiae mec2-1 strain, active compounds read high; at 50.0 µM unless noted. In outline:
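Yeast mec2-1 mutant treated with compound. Readout: growth inhibition vs vehicle controls.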

Assay [3] in a line: NCI Yeast Anticancer Drug Screen. Data for the sgs1 mgt1 strain (AID 161).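 Note: 0% = growth of cultures given vehicle only.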 Particulars: S. cerevisiae sgs1 mgt1 strain, active compounds read high; at 50.0 µM unless noted. In outline: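 Read-out: growth inhibition vs vehicle controls. Cells: mutant yeast strain deficient in DNA damage repair.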
Assay [4] can be described thus: NCI Yeast Anticancer Drug Screen. Data for the cln2 rad14 strain (AID 165).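 Note: 0% = growth equal to vehicle treated cultures.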 Particulars: S. cerevisiae cln2 rad14 strain, active compounds read high; at 50.0 µM unless noted. In outline:
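cln2 rad14 yeast strain; compound exposure; growth inhibition read vs vehicle controls.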

Assay [5] can be described thus: NCI Yeast Anticancer Drug Screen. Data for the bub3 strain (AID 167). Particulars: S. cerevisiae bub3 mutant strain, active compounds read high; at 50.0 µM unless noted. In outline: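 Readout: yeast growth inhibition, expressed relative to vehicle-only wells. The test organism is a mutant strain from a panel with lesions in DNA repair or checkpoint genes.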
A short description of assay [6]: NCI Yeast Anticancer Drug Screen. Data for the mlh1 rad18 strain (AID 175). Particulars: S. cerevisiae mlh1 rad18 strain growth inhibition, active compounds read high; at 50.0 µM unless noted. In outline:
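Yeast w/ defined DNA-repair lesions; compound exposure; growth vs vehicle controls → % inhibition.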

For the compound `C/C(=N\NC(N)=O)C1(O)CCCCC1`, the growth inhibition was -15.3% in assay [1]; -26.7% in assay [2]; -17.3% in assay [3]; 4.45% in assay [4]; -19.1% in assay [5]; -11% in assay [6].
Regarding `COc1cc(OC)c2c(c1)C(C)(C)CCC2(C)C`, the growth inhibition in assay [1] is 9.2%; in assay [2] it was 2.9%; in assay [3], -7.45%; in assay [4], -23.4%; in assay [5], 16.2%; in assay [6] it was 4.4%.
Take `[CH3][Sn]([CH3])([S]P(=S)(c1ccccc1)c1ccccc1)[S]P(=S)(c1ccccc1)c1ccccc1`: the growth inhibition is 25.1% in assay [1]; 31.7% in assay [2]; 18.7% in assay [3]; -15.8% in assay [4]; 19.1% in assay [5]; 43.9% in assay [6].
For the compound `C1CN(C23OC4(N5CCOCC5)C5C6CC(C7C6C4C72)C53)CCO1` (stereo not given), the growth inhibition in assay [1] is -18.9%; in assay [2], -3%; in assay [3], -3.9%; in assay [4], -43.1%; in assay [5], -0.05%; in assay [6], -11.2%.
Turning to `CC(O)c1cccc(NC(=O)NC2CCCCC2)c1` (stereo not given), the growth inhibition in assay [1] was -2.55%; in assay [2] it was 28.1%; in assay [3] it was 10.8%; in assay [4], -6.1%; in assay [5] it was 29.4%; in assay [6], 27.8%.
In the case of `CCCCCCC(O)C[N+](=O)[O-]` (stereo not given), the growth inhibition is 0.3% in assay [1]; -28.9% in assay [2]; -11.8% in assay [3]; -5% in assay [4]; -2.75% in assay [5]; -3.9% in assay [6].
`O=C(NCCO)c1c(O)c2ccccc2[nH]c1=O`: the growth inhibition in assay [1] is 2.8%; in assay [2] it was 0.2%; in assay [3], -6.05%; in assay [4], 12.9%; in assay [5], 6.55%; in assay [6], 2.9%.
As to `CCN(CC)CCC(=O)c1ccc(Cl)cc1`, the growth inhibition in assay [1] is 19.6%; in assay [2], 21.4%; in assay [3], 14.1%; in assay [4], 10.3%; in assay [5], 1.05%; in assay [6] it was 17.4%.
Consider `CCc1c(C)[nH]c2ccc([N+](=O)[O-])cc12`, for which the growth inhibition in assay [1] was 18.2%; in assay [2], 3.25%; in assay [3] it was 6.7%; in assay [4] it was 19.9%; in assay [5], 23.2%; in assay [6], 26.4%.
`OC1(c2cccnc2)c2ccccc2Oc2ccccc21`: the growth inhibition is -11.8% in assay [1]; 7.25% in assay [2]; 0.7% in assay [3]; -28.1% in assay [4]; -3.7% in assay [5]; -8.2% in assay [6].
Consider `CCOC(=O)C12CCCC1(O)N(NC(=O)OC)C(C)=C2C(=O)OC` (stereo not given), for which the growth inhibition in assay [1] is -6.6%; in assay [2], -7.65%; in assay [3] it was 2.05%; in assay [4] it was -63.4%; in assay [5], -5.6%; in assay [6], -6.5%.
Turning to `O=c1n(-c2ccccc2)c(=O)n2n1C1C3C4C5C3C2C5(F)C41` (stereo not given), the growth inhibition in assay [1] is -7.3%; in assay [2], 8.45%; in assay [3], 5.95%; in assay [4], 13.7%; in assay [5], 6.75%; in assay [6] it was 12.3%.
For the compound `CCC1CC2CC(c3cc4c(cc3OC)N(C)C3C(O)(C(=O)OC)C(OC(C)=O)C5(CC)C=CCN6CCC43C65)c3[nH]c4ccccc4c3CCN(C1)C2` (stereo not given), the growth inhibition in assay [1] is 17.9%; in assay [2], 14.3%; in assay [3], 28.9%; in assay [4], 2%; in assay [5], 8.65%; in assay [6] it was 43.4%.
On to `CCSCCC#N`, for which the growth inhibition was 11.2% in assay [1]; 4.75% in assay [2]; -13% in assay [3]; 0.3% in assay [4]; 8.1% in assay [5]; -10.2% in assay [6].
As for `CCCC(=O)N(C(C)C)C(C)C`, the growth inhibition was 11.2% in assay [1]; 22% in assay [2]; 12.5% in assay [3]; 6.6% in assay [4]; 8.5% in assay [5]; 8.8% in assay [6].
Regarding `O=C1c2cccc3c([N+](=O)[O-])ccc(c23)C(=O)N1Cc1cccnc1`, the growth inhibition was 99.3% (active) in assay [1]; 99.7% (active) in assay [2]; 99.5% (active) in assay [3]; 99.3% (active) in assay [4]; 99.3% (active) in assay [5]; 99.4% (active) in assay [6].
Regarding `COC1OC(CI)C(O)C(O)C1O` (stereo not given), the growth inhibition in assay [1] is -6.05%; in assay [2] it was 2.4%; in assay [3], -4.45%; in assay [4], -24.2%; in assay [5], 37.8%; in assay [6], -16.7%.
With `COC(=O)/C([O-])=C(\C(=O)OC)[n+]1cc(Br)cc2ccccc21`, the growth inhibition is 4.15% in assay [1]; 1.85% in assay [2]; 31.6% in assay [3]; -9.5% in assay [4]; 56.8% in assay [5]; -7.4% in assay [6].
In the case of `O=C1OC(c2ccccc2)=N/C1=C/C=C/c1ccco1`, the growth inhibition in assay [1] is -10.9%; in assay [2], -5.45%; in assay [3], -6%; in assay [4], -9.75%; in assay [5], -1.6%; in assay [6], -40.3%.
For `O=[N+]([O-])c1ccc(N/N=C2/CC3CCC2C3)c([N+](=O)[O-])c1` (stereo not given), the growth inhibition in assay [1] is -4.3%; in assay [2] it was -21.4%; in assay [3] it was 0.8%; in assay [4] it was -7.05%; in assay [5], 5.6%; in assay [6], 0.55%.
On to `CC(=O)c1ccccc1NC=O`, for which the growth inhibition in assay [1] was -7.55%; in assay [2] it was -10.2%; in assay [3], -12.1%; in assay [4], -40.9%; in assay [5], -15.3%; in assay [6], 4.15%.
With `CSc1ccc2c(c1)N(CCCN(C)C)c1ccccc1S2`, the growth inhibition is -15% in assay [1]; -4.15% in assay [2]; -1.05% in assay [3]; -13.8% in assay [4]; 44.5% in assay [5]; 33.5% in assay [6].
As for `O=S1(=O)OCCOS(=O)(=O)C1Cc1nc2ccccc2[nH]1`, the growth inhibition in assay [1] was 3.25%; in assay [2], 15.8%; in assay [3] it was 1.25%; in assay [4], 56.9%; in assay [5], -0.05%; in assay [6] it was 37.1%.
As to `CC1=C(C)C(C#N)(C(=O)CBr)C(=N)O1` (stereo not given), the growth inhibition in assay [1] was 37.4%; in assay [2], 28.1%; in assay [3], 44%; in assay [4], 0%; in assay [5], 33.1%; in assay [6], 68.2%.
With `O=C1CCC(=O)N1C(c1ccccc1)c1ccccc1`, the growth inhibition in assay [1] was -10.4%; in assay [2], 6.95%; in assay [3], 5.85%; in assay [4] it was -30.9%; in assay [5] it was 20.9%; in assay [6], -6.2%.
On to `CCCNCCCCCCNc1cc(OC)cc2cccnc12`, for which the growth inhibition is 54.9% in assay [1]; 6.05% in assay [2]; 39.7% in assay [3]; 63.4% in assay [4]; 31.9% in assay [5]; 54.3% in assay [6].
For `CCCCNC(=O)/C(=C\c1ccc(OC)c(OC)c1)NC(=O)c1ccccc1`, the growth inhibition in assay [1] was -63.5%; in assay [2], -55.3%; in assay [3] it was -34.4%; in assay [4], -1.75%; in assay [5], -35%; in assay [6], -21.6%.
For the compound `CN(C)c1ccc(C2NC(=S)NC3=C2CCCC3)cc1` (stereo not given), the growth inhibition in assay [1] was -15.1%; in assay [2], -15.6%; in assay [3] it was 5%; in assay [4] it was -20.6%; in assay [5], 22.8%; in assay [6] it was 14.6%.
Regarding `CC(Nc1ncc2c(n1)-c1ccccc1OC2)C(=O)O` (stereo not given), the growth inhibition in assay [1] is -2.45%; in assay [2] it was 2.1%; in assay [3] it was -11.4%; in assay [4] it was -7.8%; in assay [5], -31.4%; in assay [6], 16.3%.
On to `CCCCCCCC/C=C\CCCCCCCC(=O)NN`, for which the growth inhibition in assay [1] is -7.85%; in assay [2] it was 0.15%; in assay [3], -4.25%; in assay [4], -76%; in assay [5], -2.7%; in assay [6], -12.8%.
On to `Fc1c(F)c(-c2c(F)c(F)c(S)c(F)c2F)c(F)c(F)c1S`, for which the growth inhibition in assay [1] is -1.15%; in assay [2], 3.75%; in assay [3] it was 21.3%; in assay [4], 3.05%; in assay [5], 0.7%; in assay [6], -21.9%.
With `COC(=O)CSSC(C)C`, the growth inhibition in assay [1] was -29.2%; in assay [2] it was -15.3%; in assay [3] it was -22.1%; in assay [4], 5.1%; in assay [5] it was 6.4%; in assay [6], -59.1%.
For the compound `C=C1CC(COc2ccc3c(C)c(Cl)c(=O)oc3c2)(c2ccccc2)OC1=O` (stereo not given), the growth inhibition was 19% in assay [1]; 20.4% in assay [2]; 40% in assay [3]; 37.5% in assay [4]; 18.8% in assay [5]; 37.6% in assay [6].
In the case of `NC(=O)CSc1c2cc(O)ccc2nc2ccc(O)cc12`, the growth inhibition was -17.8% in assay [1]; -6.95% in assay [2]; -12.6% in assay [3]; 37.5% in assay [4]; -19.4% in assay [5]; 26.7% in assay [6].
For the compound `COc1cccc2c1OC1(N3CCOCC3)CCCCC1C2C[N+](=O)[O-]` (stereo not given), the growth inhibition in assay [1] was 6.8%; in assay [2], -14%; in assay [3], 12.3%; in assay [4], 3.35%; in assay [5], -7.9%; in assay [6] it was -11.1%.
For the compound `OCC12c3ccccc3C3c4ccccc4C1C32` (stereo not given), the growth inhibition in assay [1] was 10.2%; in assay [2] it was -17.4%; in assay [3], -4.05%; in assay [4] it was -31.1%; in assay [5], -18.9%; in assay [6] it was 0.95%.
Regarding `O=c1[nH]c(=O)c2nc(-c3cccnc3)cnc2[nH]1`, the growth inhibition was 2.8% in assay [1]; -0.1% in assay [2]; -9.7% in assay [3]; 1.6% in assay [4]; 0.85% in assay [5]; 7.45% in assay [6].
For the compound `CC1=C(c2ccccc2)C(c2ccccc2)=C(C)C1=NNc1ccc([N+](=O)[O-])cc1[N+](=O)[O-]`, the growth inhibition is 10.6% in assay [1]; 11.8% in assay [2]; 0.8% in assay [3]; 16.4% in assay [4]; -3.25% in assay [5]; 1.4% in assay [6].
As to `COc1ccc(O)c2c1C(=O)CCCC2=O`, the growth inhibition was 3.65% in assay [1]; -0.75% in assay [2]; 6.35% in assay [3]; -4.6% in assay [4]; 4.05% in assay [5]; 0.7% in assay [6].
Take `CCOC(OCC)N1C(=O)C2(C(OCC)OCC)CC3C(OC(=O)N3N)c3cccc1c32` (stereo not given): the growth inhibition in assay [1] is -16.4%; in assay [2], 4.15%; in assay [3] it was -7.45%; in assay [4] it was -8.95%; in assay [5] it was -4.75%; in assay [6], -4.4%.
